Screening results: PubChem, National Center for Advancing Translational Sciences (NCATS)
Only some compounds are listed: those with a hit (about 21% of all), similar ones and a draw of the others.
Shiga toxin inh – blocks Shiga toxin action in Vero cells; AID 2315; inhibition, % at 38.7 µM; 290,000 compounds, 9.2% hits; Vero cells, Shiga toxin protein synthesis inhibition reporter; in the data active = inhibition mostly above about 28%, no sharp cut-off; inactive = mostly below about 43%
CHX counter – affects cycloheximide protein synthesis inhibition readout, counter-screen. AID 2314. cell reporter, cycloheximide protein synthesis inhibition counterscreen. 300,000 compounds, 12% hits. max response, %; in the data active = max response mostly above about 13%, no sharp cut-off; inactive = mostly below about 14%; also: read at 38.3 µM for the half of the compounds with a filed dose
HCV inhibitor – HCV inhibition; 340,000 compounds, 3.4% hits; AID 651820; Potency, µM (series often up to 41.8 µM), hits mostly inhibitors; Huh7.5.1 HCVcc-Cre infection, luciferase reporter, 44 h
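HCVcc-Cre virus at an moi near 0.5 was added right after compound to cells cultured 4 h from seeding (1,000 cells/well). Luciferase activity was determined 44 h later, 15 min after substrate addition at RT.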
AMA1 RON2 block – disrupts binding of P. falciparum AMA1 to RON2 | Potency, µM (highest dose often 58.2 µM), usual class: inhibitors | 360,000 compounds, 0.2% hits | AlphaScreen AMA1-biotinylated RON2 peptide binding | AID 720542; also: nearly all actives have a fitted effect of over 45% in size
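AMA1 (3D7) with his tag at 25 nM final met compounds first, then biotinylated RON2 peptide at 25 nM; detection used donor plus acceptor beads, 10 µg/mL apiece, read by AlphaScreen after 30 min at room temperature.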
Pf growth 48h – P. falciparum growth inhibition at 48 hours (one generation) | 310,000 compounds, 5.9% hits | Potency, µM (series often up to 28.7 µM), hits mostly inhibitors | P. falciparum luciferase growth in erythrocytes, 48 h | AID 504832
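Erythrocytes infected with P. falciparum carrying an integrated firefly luciferase reporter (2% hematocrit, 0.1% parasitemia final) were exposed to compounds in RPMI 1640 with 0.5% Albumax at 37 C, 5% CO2. Growth inhibition was scored as reduced luminescence.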
Pf growth 96h – P. falciparum growth inhibition at 96 hour, primary screen for plastid delayed-death inhibitors; P. falciparum luciferase reporter growth, 96 h; Potency, µM (titrated, usually from 28.7 µM), usual class: inhibitors; 320,000 compounds, 6.9% hits
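Two-generation exposure (96 h) targets delayed-death phenotype. Reporter parasites carrying integrated firefly luciferase, in red cells at 2% hematocrit and 0.05% parasitemia final, kept at 37 C, 5% CO2; luminescence loss indicates inhibition.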
A number is an active result; . = inactive; ? = inconclusive; / = no result given; [ ] = dose if it differs, or a comment. Unless noted, calls follow the shape of the dose curve; as a rule, active = well fitted curve in the direction sought with a large enough effect; inconclusive = small, poorly fitted or top-dose-only effect, or another doubt; inactive = no such curve, though single readings can be large; an effect the other way counts as inactive or inconclusive.

SMILES	Shiga toxin inh	CHX counter	HCV inhibitor	AMA1 RON2 block	Pf growth 48h	Pf growth 96h
O=C(NCc1cccs1)C1CCC(CNS(=O)(=O)c2ccc(Br)s2)CC1 (configuration not stated)	.	.	.	.	/	7.4µM
O=C(NCC(=O)N(CCc1ccccc1)C(C(=O)NC1CCCC1)c1cccnc1)c1ccco1 (configuration not stated)	.	.	.	.	14.7µM	.
O=C(NCCCN1CCCC1)c1ccc(CS(=O)(=O)c2ccc(Br)cc2)o1	.	.	.	.	/	?
Cc1cc(NC(=O)CN2CCOCC2)n(-c2ccccc2)n1	.	.	.	.	.	.
CCCCn1c(SCC(=O)NCc2ccccc2)nc2ccc(N3CCOCC3)cc2c1=O	.	.	.	.	12µM	.
CCCN(CC(=O)Nc1ccccc1C)C(=O)/C=C/c1ccc(S(=O)(=O)N2CCCCCC2)cc1	/	/	?	.	13.1µM	?
COc1cc(/C=C/c2ccc3cccc(OC)c3n2)c(O)c([N+](=O)[O-])c1	.	.	?	.	?	.
Cc1ccc(Cn2cnc3ccccc32)cc1	.	.	?	.	.	/
C/C(=N/NC(=O)c1ccc2c(c1)OCO2)c1ccc(Br)s1	49.4	.	.	.	.	?
O=C(CSc1nc2ccccc2o1)N1c2ccccc2Sc2ccc(C(F)(F)F)cc21	.	.	?	.	13µM	?
C=CCn1c(SCc2c(C)noc2C)nc2ccccc2c1=O	.	.	.	.	/	13µM
COc1ccc(/C=N/c2c(-c3ccc(OC)cc3)nc3n2CCS3)cc1	.	14.6	.	.	.	?
c1ccc(-c2c[n+]3c(n2-c2ccccc2)SCC3)cc1	.	.	.	.	1.65µM	0.415µM
O=c1c2ccccc2cnn1-c1ccc(Cl)nn1	42	18	.	.	.	.
COC(=O)c1cc(C(=O)c2ccc(Cl)cc2Cl)cn1C	.	.	.	.	4.7µM	5.2µM
CC1CCCCC1NC(=O)CSc1nnc(COc2ccc(Cl)cc2)o1 (configuration not stated)	.	.	.	.	.	.
c1coc(-c2nc(-c3ccco3)c(-c3ccco3)nc2-c2ccco2)c1	.	.	.	9.47µM	.	.
CCC(=Nc1ccc(OC)cc1OC)c1c(O)n(C2CCCCC2)c(=O)[nH]c1=O	.	.	?	.	7.38µM	?
CC1CC(C)CN(C(=O)COC(=O)c2nn(C)c(=O)c3ccccc23)C1 (configuration not stated)	/	/	.	.	.	.
Cc1ccc(-c2nc3ccc(Cl)cn3c2Cc2cccc(Cl)c2)cc1	/	/	/	.	/	/
O=C(NCCSCc1ccco1)Nc1ccccc1	.	48.4	.	.	.	.
Cc1ccc(C(=O)COC(=O)c2cccc(NC(=O)c3ccc([N+](=O)[O-])cc3[N+](=O)[O-])c2)cc1	136	36	11µM	.	.	.
CCOc1ccc(-c2cc(C)[n+](CCN3CCOCC3)c(-c3ccc(OCC)cc3)c2)cc1	.	.	.	.	0.66µM	0.37µM
Cc1ccc(NC(=O)N(C2CCCCC2)C(C)c2cccnc2)cc1C (configuration not stated)	.	.	.	.	/	.
CC1C(=O)N2CCCc3cc(NC(=O)C(=O)NCc4ccccn4)cc1c32 (configuration not stated)	/	/	.	.	.	.
SMILES	Shiga toxin inh	CHX counter	HCV inhibitor	AMA1 RON2 block	Pf growth 48h	Pf growth 96h
COc1ccc(-c2noc(CN(C)C(=O)CCCN3C(=O)[C@H]4CC=CC[C@H]4C3=O)n2)cc1	/	/	/	.	/	/
COc1ccc2nc(SCC(C)=O)c(C#N)cc2c1	116	36	?	.	.	.
O=C(Nc1sc2c(c1C(=O)O)CCCCC2)c1cccs1	128.6	66.0	.	.	.	.
Cc1c(-c2ccccc2)nc(N)c(C#N)c1-c1ccco1	.	.	.	.	.	/
Cc1ccccc1NC(=O)NC1(C(=O)NCc2ccco2)CCCCC1	.	.	.	.	.	.
COc1ccc(N2CCN(C(=O)c3cn(CC4CCCCC4)nn3)CC2)cc1	.	.	?	.	.	?
N#Cc1cnn2cc(-c3ncc(C(F)(F)F)cc3Cl)cnc12	.	29	.	.	?	?
